Measurements reported in PubChem BioAssay (Tox21).
“And” between values parts separate entries of the source, which are not always exact repeats. Equal entries are not always repeated. Results filed as inconclusive are left out. Unmarked numbers belong to inactive results. The source made the active and inactive calls. The call rests on the fitted dose curve; in most records, active means well fitted cell-killing curve with a large enough effect in the repeat runs; inconclusive means weak or mixed curves, or effect the other way; inactive means no such curve, though single readings can be large or run the other way. Positions of bridges follow the written chain, without caps; N, C: chain ends. Non-standard residues stand in square brackets, D forms with d. Residues, ends and D or L forms follow the SMILES beside them. *: point of attachment. X1 = CC[C@@H](C)[C@@H](N)C1=N[C@H](C(=O)*)CS1; d(aIle) = CC[C@H](C)[C@@H](N)C(=O)O; dOrn = NCCC[C@@H](N)C(=O)O

Assay: qHTS assay to identify small molecule antagonists of the thyroid receptor (TR) signaling pathway - cell viability counter screen (AID 743064); further: nearly all actives have a fitted effect of over 50% in size
Details: GH3.TRE-Luc viability, CellTiter-Fluor, 24 h; series mostly up to 70.3 µM; activity change, negative = cytotoxic: at the top concentration
Excerpt: National Center for Advancing Translational Sciences [NCATS]
NIH Chemical Genomics Center [NCGC]
U.S. Environmental Protection Agency [EPA]
National Institutes of Environmental Health Sciences [NIEHS]
National Toxicology Program [NTP]
U.S. Food and Drug Administration [FDA]
Thyroid receptor (TR), a nuclear hormone receptor, plays an important role in development, proliferation, differentiation, metabolism, brain function, and cardiovascular system. […] To profile the Tox21 10K compound library in TR signaling, a cell-based GH3-TRE-Luc assay (GH3.TRE-Luc cell line, developed by the laboratory of Dr. Albertinka J. Murk, Wageningen University) was used to measure the inhibition of TR. GH3 (rat pituitary tumor) cells stably expressing a TR activity sensor consisting of two TR response elements and a luciferase reporter gene. The cytotoxicity of the Tox21 compound library against the GH3.TRE-Luc cell line was tested in parallel by measuring the cell viability using CellTiter-Fluor assay (Promega, Madison, WI) in the same wells.
Tox21 Assay Protocol Summary:
GH3.TRE-Luc cells were dispensed at 1500 cells/4 uL/well into 1536-well white solid bottom plates using a Multidrop Combi dispenser (Thermo Fisher Scientific Inc., Waltham, MA). After the assay plates were incubated at 37 C for 4 hours, 23 nL of library compound or DMSO controls was transferred to the assay plates by a pintool station (Kalypsys, San Diego, CA), followed by addition of 1 ul of T3 (1 nM, final concentration in the wells) to stimulate TR transactivation. The assay plates were incubated at 37 C for 23.5 h, and then 1 uL of CellTiter-Fluor reagent (Promega, Madision, WI) of measuring cytotoxicity was added to each well using a Bioraptr Flying Reagent Dispenser (FRD) workstation (Beckman Coulter, Indianapolis, IN, USA). The plates were incubated at 37C and 5% CO2 for additional 30 min, and fluorescence intensity was measured by a ViewLux plate reader (PerkinElmer, Shelton, CT).
On the % scale 0 is the no-effect control and ±100 the full control effect; potency means the concentration at half of the fitted maximal effect.

| Compound | activity change, negative = cytotoxic | Potency |
| --- | --- | --- |
| CCCOC(=O)c1ccc(O)cc1 | 32.9% | – |
| COC1=C(OC)C(=O)C(C/C=C(\C)CC/C=C(\C)CC/C=C(\C)CC/C=C(\C)CC/C=C(\C)CC/C=C(\C)CC/C=C(\C)CC/C=C(\C)CC/C=C(\C)CCC=C(C)C)=C(C)C1=O | – | inactive |
| CC(Cc1ccc(O)c(O)c1)C(C)Cc1ccc(O)c(O)c1 (stereo not given) | – | 13.7 µM (active) |
| CCC(C)(C)c1ccc(CC(C)CN2C[C@@H](C)O[C@@H](C)C2)cc1 (stereo not given in full) | – | 11.9 µM (active) |
| CO[C@H]1C[C@H](O[C@H]2[C@H](C)[C@@H](O[C@@H]3O[C@H](C)C[C@H](N(C)C)[C@H]3O)[C@@H](C)C[C@]3(CO3)C(=O)[C@H](C)[C@@H](O)[C@@H](C)[C@@H](C)OC(=O)[C@@H]2C)O[C@@H](C)[C@@H]1O | 15.6% [at 32.5 µM] | – |
| CCCC(CCC)C(=O)OC1C[C@H]2CC[C@@H](C1)[N+]2(C)C (stereo not given in full) | – | inactive |
| CCN(CC)C(=O)[C@]1(c2ccccc2)C[C@@H]1CN | 20.1% | – |
| NCCCC(=O)O | 14.9% | – |
| C=C1C(CCl)(CCl)C2(Cl)C(Cl)C(Cl)C1(Cl)C2(Cl)Cl (stereo not given) | – | 5.96 µM (active) and 67.8 µM (active) |
| O=C(O)COc1ccc(C(=O)c2cccs2)c(Cl)c1Cl | – | inactive |
| C=CC1=C(C(=O)O)N2C(=O)[C@@H](NC(=O)/C(=N\O)c3csc(N)n3)[C@H]2SC1 (stereo in doubt) | 1.92% | – |
| COc1c(Br)cc(Br)c(C)c1Br | -1.81% | – |
| O=C1OC(=O)c2cc(-c3ccc4c(c3)C(=O)OC4=O)ccc21 | 9.12% | – |
| CCN(CC)CCOC[C@H]1O[C@@H](O)[C@H](OCCN(CC)CC)[C@@H](O)[C@@H]1O | 10.1% | – |
| NC[C@H]1O[C@H](O[C@H]2[C@H](O)[C@@H](O[C@H]3O[C@H](CO)[C@@H](O)[C@H](N)[C@H]3O)[C@H](N)C[C@@H]2N)[C@H](N)C[C@@H]1O | 24.1% [at 32.5 µM] | – |
| COc1cccc2c1[C@@H]1CN(CCCCn3c(=O)[nH]c4c(sc5ncc(-c6ccccc6)nc54)c3=O)C[C@@H]1CO2 | – | 11.9 µM (active) |
| O=C1[O][Bi][O]c2ccccc21 | 11.5% | – |
| C=CC(N)CCC(=O)O (stereo not given) | 22.2% | – |
| CCN(CC)C(=O)c1cccnc1 | 18.2% | – |
| C=CCc1cc(S(=O)(=O)c2ccc(O)c(CC=C)c2)ccc1O | – | 61.1 µM (active) |

| Compound | activity change, negative = cytotoxic | Potency |
| --- | --- | --- |
| COc1cc2c(c(OC)c1OC)-c1c(cc3c(c1OC)OCO3)C[C@@H](C)[C@](C)(O)C2 | -23.9% | – |
| C=CCN1C(=O)C(CC(C)C)NC1=S (stereo not given) | – | inactive |
| C[C@H](O)CN(C)C | 4.18% | – |
| N[C@H](CO)C(=O)O | 13.4% | – |
| CC(=O)NC[C@H]1CN(c2ccc(N3CCOCC3)c(F)c2)C(=O)O1 | -7.01% | – |
| O=P(O)(O)OP(=O)(O)OP(=O)(O)O | 9% | – |
| NCCCC[C@H](NC(=O)[C@@H]1CCCN1C(=O)[C@@H]1CSSC[C@H](N)C(=O)N[C@@H](Cc2ccc(O)cc2)C(=O)N[C@@H](Cc2ccccc2)C(=O)N[C@@H](CCC(N)=O)C(=O)N[C@@H](CC(N)=O)C(=O)N1)C(=O)NCC(N)=O | – | inactive |
| C=CC[N+]1([C@H]2C[C@H]3[C@@H]4CC[C@H]5C[C@H](O)[C@@H](N6CCOCC6)C[C@]5(C)[C@H]4CC[C@]3(C)[C@H]2OC(C)=O)CCCC1 | 2.99% | – |
| NC(=S)NS(=O)(=O)c1ccc(N)cc1 | -13.5% | – |
| Cc1ncc(C[n+]2csc(CCOP(=O)(O)O)c2C)c(N)n1 | 18.9% | – |
| O=C(O)Cc1nn(Cc2ccc(Br)cc2F)c(=O)c2ccccc12 | 7.24% | – |
| NC(=O)C1c2ccccc2CCc2ccccc21 | 18.1% | – |
| CO/N=C(\C(=O)N[C@@H]1C(=O)N2C(C(=O)O)=C(COC(C)=O)CS[C@H]12)c1csc(N)n1 (stereo in doubt) | 18.9% | – |
| CCCOC(=O)c1ccccc1O | 25.9% | – |
| O=S(=O)(O)CC(S)CS (stereo not given) | -9.85% | – |
| CC(C)=CCC/C(C)=C/CC/C(C)=C/CC/C(C)=C/CC1=C(C)C(=O)c2ccccc2C1=O | -26.4% | – |
| CCCCCN=C(N)N/N=C/c1c[nH]c2ccc(OC)cc12 | 15.2% | – |
| N[C@@H](Cc1cnc[nH]1)C(=O)O | 2.09% | – |
| CC[C@@H](C)[C@@H](N)C1=N[C@H](C(=O)N[C@@H](CC(C)C)C(=O)N[C@@H](CCC(=O)O)C(=O)N[C@@H](C(=O)N[C@@H]2CCCCNC(=O)[C@@H](CC(N)=O)NC(=O)[C@@H](CC(=O)O)NC(=O)[C@@H](Cc3cnc[nH]3)NC(=O)[C@@H](Cc3ccccc3)NC(=O)[C@@H]([C@H](C)CC)NC(=O)[C@@H](CCCN)NC2=O)[C@@H](C)CC)CS1 (X1-LE[d(aIle)][dK][dOrn][dI][dF][dH][dD][dN]; lactam 4-C) | – | inactive |
| Cc1cc(F)ccc1-c1cc(N2CC[C@@H](O)[C@H]2CO)ncc1N(C)C(=O)C(C)(C)c1cc(C(F)(F)F)cc(C(F)(F)F)c1 | – | 10.7 µM (active) |
